Measurements from PubChem BioAssay AID624331 (National Center for Advancing Translational Sciences (NCATS), 2012).
Inconclusive results are not listed. Unmarked numbers belong to inactive results. Calls come from the whole dose curve; as a rule, active = well fitted activation curve with a large enough effect; inconclusive = small, poorly fitted or top-dose-only effect; inactive = no such curve, though single readings can be large or run the other way.

assay: qHTS assay for re-activators of p53 using a Luc reporter: Hit Validation with no p53 Expressed; details: p53-null cells, luciferase reporter counter-screen; series mostly up to 46.1 µM; activity change, positive = activation: at the top concentration; note: 0% is about no effect
Source text: The p53 tumor suppressor plays a key role in suppression of tumorigenesis and in human carcinogenesis. It is frequently found inactivated in human cancers, mainly by point mutation. These point mutations are found in a wide variety of human cancers and a majority of them affect the DNA binding domain of the protein. The point mutations either alter native p53 conformation or abolish DNA contact. Additionally, cancer cells with p53 mutations are more resistant to chemo-radiation therapies.
This counter screen was run against the hits identified from the primary screen. It uses a cell line that was not transfected with p53. Compounds that show activity in this counter screen show unspecific activation of the assay system and are excluded from further consideration.
NIH Chemical Genomics Center [NCGC]
NIH Molecular Libraries Probe Production Centers Network [MLPCN]
Assay Provider (PI): Yi Sung, University of Michigan at Ann Arbor
5ul of 1000 cells per well are dispensed in all wells except column 4, into white solid-bottom TC-treated Kalypsys plates. The cells are kept in Opti-MEM and supplemented with 10% FBS and dispensed using a Multidrop (Thermo). Then using the Kalypsys pin-tool, 23nl of compounds are pinned. The compounds are starting concentration at 10mM, with 1:5 dilution, 4 points, and the control compound nocodazole is pinned in column 1 at 25mM, 1:3 dilution, in duplicate, 25mM nocodazole is pinned in column 2. Please note, all concentrations are working concentrations. 5ul of 1pM purified luciferase enzyme is dispensed using the Kalypsys dispenser in column 4. Plates are incubated for 24 hrs at 37 deg C, 5% CO2, and 95% humidity. Then 4ul of the detection reagent Amplite (ABD Bioquest) is added using the Kalypsys dispenser. Plates are incubated for 10 min at ambient room temperature and are then read on the ViewLux (Perkin Elmer) using a clear filter for a luminescent read-out.

Row | Compound | activity change, positive = activation [%]
1 | Cc1cc(N2C(=O)C3CCCN3C2c2sccc2C)no1 (configuration not stated) | -7.66
2 | COc1ccc(CN2CCNCC2)cc1 | -27.3
3 | N=C1c2ccccc2CN1CC(=O)c1ccccc1 | 60.3
4 | N#Cc1cc2c(nc1SCC(=O)Nc1cc(Cl)ccc1Cl)C1CCN2CC1 | -10.3
5 | CCCCCCOc1ccc(CN2CCN(C)CC2)cc1 | 83.8
6 | CN(C)P(=O)(C(Cl)=C(N1CCCCC1)N1CCCCC1)N(C)C | 56.7
7 | O=C(N/N=C/c1c(O)n(Cc2ccccc2)c(=O)[nH]c1=O)c1ccccc1 | -23.5
8 | O=C(c1cc2c(s1)CCCC2)N1CCC2(CC1)OCCO2 | -22.7
9 | COC(=O)C1=C(c2cccc(C#N)c2)C[C@@H]2CC[C@H]1N2C(=O)NC1CC1 | -26.1
10 | COC(=O)C1=C(c2ccc(F)cc2OCc2ccccc2)C[C@@H]2CC[C@H]1N2C(=O)NCCOc1ccc(OC)cc1 | -31
11 | Nc1c(C(=O)NCc2ccco2)c2nc3ccccc3nc2n1Cc1ccc(F)cc1 | -16.3
12 | N#Cc1cc2c(nc1SCC(=O)Nc1ccc(Cl)cc1)C1CCN2CC1 | -5.62
13 | Nc1ccccc1N=Cc1c(O)n(CCC2=CCCCC2)c(=O)[nH]c1=O | -35.9
14 | O=C(N/N=C/c1c(O)n(C2CC2)c(=S)[nH]c1=O)c1ccccc1 | 38.9
15 | COc1ccc(NC(=O)C2C3CCC(O3)C2C(=O)O)c(OC)c1 (configuration not stated) | 13.5
16 | C=C(C)C(Cc1c(OC)ccc(C(=O)/C=C/c2ccc(O)cc2)c1O)OO (configuration not stated) | 12.7
17 | CC1CCCCC1NC1CCN(C)CC1 (configuration not stated) | 8.27
